Read-out in test [1]: Interleukin-8 (IL8), CXCL8 (gene 3576)
Nature of the test: BSK_CASM3C_IL8: BioMAP Diversity Plus: CASM3C Assay for Interleukin-8 (IL8) Biomarker Activity (AID 2283042).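 Also: IL-8 protein level quantified by ELISA.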 The note with it: primary human coronary artery smooth muscle cells; actives raise or lower the signal.

Read-out in test [2]: Human Leukocyte Antigen - DR isotype (HLADR), HLA-DRA (gene 3122)
In words: BSK_CASM3C_HLADR: BioMAP Diversity Plus: CASM3C Assay for Human Leukocyte Antigen - DR isotype (HLADR) Biomarker Activity (AID 2283043).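 Also: cell-surface HLA-DR protein level quantified by ELISA.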 The following applies: primary human coronary artery smooth muscle cells; actives raise or lower the signal.

Read-out in test [3]: Macrophage colony-stimulating factor (MCSF), CSF1 (gene 1435)
In words: BSK_CASM3C_MCSF: BioMAP Diversity Plus: CASM3C Assay for Macrophage colony-stimulating factor (MCSF) Biomarker Activity (AID 2283044).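 Also: M-CSF protein amount quantified by ELISA after 24 h exposure.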 The following applies: primary human coronary artery smooth muscle cells; actives raise or lower the signal.

Read-out in test [4]: Low-density lipoprotein receptor (LDLR), LDLR (gene 3949)
In words: BSK_CASM3C_LDLR: BioMAP Diversity Plus: CASM3C Assay for Low-density lipoprotein receptor (LDLR) Biomarker Activity (AID 2283045).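 Also: LDLR protein level on the cell surface quantified by ELISA.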 The note with it: primary human coronary artery smooth muscle cells; actives raise or lower the signal.

Read-out in test [5]: Monocyte Chemoattractant Protein-1 (MCP1), CCL2 (gene 6347)
In words: BSK_CASM3C_MCP1: BioMAP Diversity Plus: CASM3C Assay for Monocyte Chemoattractant Protein-1 (MCP1) Biomarker Activity (AID 2283046).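 Also: MCP-1 level quantified by ELISA 24 h after dosing.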 The note with it: primary human coronary artery smooth muscle cells; actives raise or lower the signal.

Test [6] is described as follows: BSK_CASM3C_Proliferation: Cell Proliferation Assessment in the BioMAP Diversity Plus: CASM3C Assay (AID 2283047).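 Also: sulforhodamine B total protein stain as relative cell number at 560 nm; sub-confluent cells exposed 48 h before staining; fitted both ways against DMSO so gain or loss of cell number.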 The following applies: primary human coronary artery smooth muscle cells.
Read-out in test [7]: Monokine induced gamma interferon (MIG), CXCL9 (gene 4283)
Nature of the test: BSK_CASM3C_MIG: BioMAP Diversity Plus: CASM3C Assay for Monokine induced gamma interferon (MIG) Biomarker Activity (AID 2283048).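 Also: MIG protein level measured by ELISA.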 The following applies: primary human coronary artery smooth muscle cells; actives raise or lower the signal.

Read-out in test [8]: serum amyloid A (SAA), SAA1 (gene 6288)
In words: BSK_CASM3C_SAA: BioMAP Diversity Plus: CASM3C Assay for serum amyloid A (SAA) Biomarker Activity (AID 2283049).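 Also: SAA protein level quantified by ELISA.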 The following applies: primary human coronary artery smooth muscle cells; actives raise or lower the signal.

A short description of test [9]: BSK_CASM3C_SRB: Viability Assessment in the BioMAP Diversity Plus: CASM3C Assay (AID 2283050).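 Also: total protein by SRB staining as cytotoxicity measure in parallel cultures; cells exposed to compound for 24 h.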 The following applies: primary human coronary artery smooth muscle cells.
Read-out in test [10]: Thrombomodulin, THBD (gene 7056)
In words: BSK_CASM3C_Thrombomodulin: BioMAP Diversity Plus: CASM3C Assay for Thrombomodulin Biomarker Activity (AID 2283051).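 Also: thrombomodulin protein level measured by ELISA 24 h after dosing.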 The following applies: primary human coronary artery smooth muscle cells; actives raise or lower the signal.

The source of these data is PubChem BioAssay (EPA / NIEHS).

Active and inactive are the calls of the source. The calls were made as follows: active = hit-call score of the fitted dose curve at least 0.9, where 1 is the maximum; inactive = score below 0.9.

For the compound `Nc1cccc(N)c1`, the result in [1], in [2], in test [3], in test [4], in test [5] and in test [6] was inactive. The outcome in [7], in test [8], in test [9] and in test [10] was inactive.
Turning to `O=C(O)c1cc(N=Nc2ccc(S(=O)(=O)Nc3ccccn3)cc2)ccc1O`, the result in test [1], in test [2], in [3], in test [4], in test [5] and in test [7] was inactive. Further, the result in test [8], in [9] and in [10] was inactive. Besides, the AC50 (usually the concentration at which the activity in the assay is half-maximal) in test [6] was 14.5 µM (active).
Consider `C=CCCCCCCCCC(=O)O`, for which the result in test [1], in test [2], in [3], in test [4], in test [5] and in test [6] was inactive. The outcome in test [7], in [8], in test [9] and in test [10] was inactive.
Take `CC(=O)OC[C@H]1O[C@@](COC(C)=O)(O[C@H]2O[C@H](COC(C)=O)[C@@H](OC(C)=O)[C@H](OC(C)=O)[C@H]2OC(C)=O)[C@@H](OC(C)=O)[C@@H]1OC(C)=O`: the result in test [1], in [2], in test [3], in test [4], in [5] and in test [6] was inactive. The result in test [7], in test [8], in test [9] and in test [10] was inactive.
Turning to `CC(=O)c1ccc2c(c1)[C@H](NC(=O)c1ccc(F)cc1)[C@@H](O)C(C)(C)O2`, the result in [1], in test [2], in [3], in test [4], in test [5] and in test [6] was inactive. The outcome in test [7], in test [8], in test [9] and in test [10] was inactive.
In the case of `CC(O)CN(CCN(CC(C)O)CC(C)O)CC(C)O` (stereo not given), the outcome in test [1], in test [2], in test [3], in test [4], in test [5] and in test [6] was inactive. The result in test [7], in test [8], in test [9] and in [10] was inactive.
For `CC(C)CCCCCCOC(=O)c1ccc(C(=O)OCCCCCCC(C)C)c(C(=O)OCCCCCCC(C)C)c1`, the outcome in test [1], in test [2], in test [3], in test [4], in [5] and in test [6] was inactive. The result in test [7], in test [8], in [9] and in test [10] was inactive.
Take `C1=CCCC=CCCC=CCC1`: the result in test [1], in test [2], in test [3], in test [4], in test [5] and in test [6] was inactive. Further, the outcome in [7], in [8], in test [9] and in [10] was inactive.
On to `O=c1n(CC2CO2)c(=O)n(CC2CO2)c(=O)n1CC1CO1` (stereo not given), for which the result in test [1], in [3], in test [4], in test [5], in test [7] and in test [8] was inactive. The result in test [9] and in test [10] was inactive. In addition, the AC50 in test [2] was 15.3 µM (active); in test [6], 1.85 µM (active).
As to `O=P(OC(CCl)CCl)(OC(CCl)CCl)OC(CCl)CCl`, the outcome in test [1], in test [2], in [3], in test [4], in test [5] and in test [7] was inactive. The outcome in test [8] and in test [9] was inactive. Besides, the figures for the AC50 in [6] and in test [10] were 20 µM (active) and 15.7 µM (active), respectively.
`O=C1CCC(N2C(=O)c3ccccc3C2=O)C(=O)N1` (stereo not given): the outcome in test [1], in test [2], in [3], in test [4], in test [5] and in [6] was inactive. Further, the result in [7], in [8], in [9] and in [10] was inactive.
For `COCCOCCOCCOC`, the result in [1], in test [2], in [3], in [4], in test [5] and in test [6] was inactive. Further, the outcome in test [7], in [8], in test [9] and in [10] was inactive.
Regarding `COC(=O)CC(=O)OC`, the outcome in test [1], in test [2], in [3], in test [4], in [5] and in [6] was inactive. In addition, the result in test [7], in test [8], in test [9] and in test [10] was inactive.
`CC(C)=CCCC(C)=CC=O`: the result in test [1], in test [2], in test [3], in test [4], in [5] and in test [6] was inactive. For the same compound, the outcome in [7], in test [8], in test [9] and in [10] was inactive.
For the compound `Cn1c(=O)c2c(ncn2C)n(C)c1=O`, the outcome in [1], in test [2], in test [3], in [4], in test [5] and in [6] was inactive. The outcome in test [7], in test [8], in [9] and in test [10] was inactive.
Consider `CCN(C(=O)c1cc(C)cc(OC[C@H](C)Nc2ccncc2)c1)C(C)C`, for which the outcome in [1], in [2], in [3], in test [4], in test [5] and in test [6] was inactive. Further, the result in [7], in test [8], in test [9] and in test [10] was inactive.
As for `NC(=O)NO`, the outcome in test [1], in [2], in test [3], in test [4], in test [5] and in test [6] was inactive. Moreover, the result in test [7], in test [8], in [9] and in test [10] was inactive.
Consider `Nc1ccc(Nc2ccccc2)cc1`, for which the result in [1], in test [2], in [3], in test [4], in test [5] and in test [7] was inactive. Besides, the outcome in [8] and in test [9] was inactive. In addition, the AC50 in test [6] is 20 µM (active); in [10] it was 3.23 µM (active).
In the case of `O=C(O)c1cccc(Oc2ccccc2)c1`, the outcome in test [1], in test [2], in test [3], in test [4], in [5] and in [6] was inactive. The outcome in test [7], in [8], in test [9] and in [10] was inactive.
